# Results taken from ChEMBL document CHEMBL4513216, “Probing the Open Global Health Chemical Diversity Library for Multistage-Active Starting Points for Next-Generation Antimalarials” (ACS Infect Dis, 2020).
# The campaign covered roughly 68,000 compounds. About 2,700 (4%) showed an effect of 50% or more. The sample holds strong results, similar compounds and a random draw of the others, so the mix is not that of the screen.
# Tested on: Plasmodium berghei
# Assay: Screen against P. berghei liver stage (PbLuc), transformed with Luciferase, at 2uM
# Format: functional, HepG2
# Settings: tested at 2 uM
row,Structure (SMILES),INHIBITION
1,O=C(C1CCCN(CCc2ccc3c(c2)CCO3)C1)N1CCCC1 (stereo unspecified),-0.62%
2,CO[C@H]1CCN(S(=O)(=O)c2cn(C)cn2)[C@H]1Cc1ccccc1,74.27%
3,CCOCCn1nc(C2CCNCC2)n(Cc2ccccc2)c1=O,49.95%
4,CS(=O)(=O)c1cccc(C(N)c2ccc(F)cc2)c1 (stereo unspecified),-19.35%
5,Cc1ccc(-c2c(-c3ccccc3)ncn2CCCN2CCOCC2)o1,33.9%
6,CCC(=O)Nc1ccc(C(C)NC(=O)COC)cc1 (stereo unspecified),-64.67%
7,CCN(CC)c1ncc(CNCC2CCCn3ccnc32)s1 (stereo unspecified),-6.64%
8,O=C(NCC1CC1)[C@H]1C[C@H]2OCC[C@H]2N(Cc2ccsc2)C1,-12.09%
9,CC1CCN(CCNC(=O)c2cncnc2C(C)C)CC1,25.35%
10,O=C([C@H]1COC[C@H]2CN(C3CCOCC3)C[C@H]21)N1CCCCO1,-3.25%
11,Cc1noc(C)c1CN1CCC(c2nc3cc(Cl)ccc3o2)CC1,32.43%
12,O=C(c1cc(CC2(NCC3CCCCC3)COC2)no1)N1CCCCC1,54.01%
13,Cc1ccc(SCCCNC(=O)c2cn(C3CCC(N)CC3)nn2)cc1 (stereo unspecified),18.63%
14,CCN1C(=O)C(c2ccccc2)CC12CCN(CCO)CC2 (stereo unspecified),21.06%
15,Cn1ccnc1CN1CC[C@@H](NS(C)(=O)=O)[C@@H]1Cc1cccnc1,-29.46%
16,Nc1cc2c(nn1)CCN(C(=O)CCCC1CCCCC1)C2,-33.92%
17,CCOC(=O)N1C[C@@H]2CC[C@H]1CN(Cc1ccccc1)C2,18.19%
18,COCCN(CC(F)F)c1cc(COC)nc2ncnn12,69.52%
19,CCC1CN(Cc2nc(C(C)C)no2)CCC(=O)N1Cc1ccccc1 (stereo unspecified),8.14%
20,CN1CCC(C(=O)N2CCCN(c3cccnn3)CC2)C1 (stereo unspecified),45.48%
21,c1ncn(Cc2nnc(C3CCN(C4CCOCC4)CC3)n2C2CC2)n1,-33.43%
22,CN(C)CCCNC(=O)c1ccnc(OCc2ccccc2)c1,52.85%
23,O=C(c1cscn1)N1CC[C@@H]2[C@@H]1CCN2c1ccccn1,36.03%
24,COCCCN1CCC(C(=O)c2cc(F)ccc2F)CC1,-6.4%
25,CC(O)(CN1CCN(CCO)CC1)c1cccc(C(F)(F)F)c1 (stereo unspecified),-27.62%
26,CN(C)C1CCN(C(=O)NCc2ccc(Cn3cncn3)cc2)CC1,-8.87%

row,Structure (SMILES),INHIBITION
1,CN(Cc1noc(C2CC2)n1)C1CCN(CCS(C)(=O)=O)C1 (stereo unspecified),-6.15%
2,Cc1ccc(N2CCN(C(=O)CCc3n[nH]c(C)n3)CC2=O)cc1,19.75%
3,CC(C)(C)CN1CCCC(O)(CN2CCc3[nH]ncc3C2)C1=O (stereo unspecified),-92.69%
4,CO[C@H]1CCN(C(=O)Cc2ccsc2)[C@@H]2CN(CC3CC3)C[C@H]12,22.16%
5,CN(C)S(=O)(=O)N1C[C@H]2CC[C@@H](C1)N(Cc1ccc3nsnc3c1)C2,22.22%
6,Cc1nc(C2CCCN(C(=O)C3=NN(C(C)C)C(=O)CC3)C2)no1 (stereo unspecified),21.24%
7,Cc1ccc(-c2cc(CN3CCc4cnc(C)nc4C3)on2)cc1,-34.82%
8,Cc1ccc(F)c(C(=O)N2C[C@@H](C(=O)O)[C@H](c3ccccc3)C2)c1Cl,16.49%
9,Cc1ncsc1CCN(C)Cc1ccc(CO)o1,36.28%
10,c1cc(-c2cnccn2)cc(-c2ccn(CCN3CCCC3)n2)c1,6.07%
11,COc1cc2[nH]c(=O)c(CN3CCC[C@@H]3C(N)=O)cc2c(OC)c1OC,-30.15%
12,Cn1ncnc1NCc1ccccc1Cl,6.75%
13,Cc1cnn(C2CN(CC(=O)NCCc3ccsc3)C2)c1,-21.39%
14,CC(C)(C)CC(=O)N1CC[C@@H]2[C@H](CC1)N(S(C)(=O)=O)CCS2(=O)=O,-16.93%
15,Cc1nc(CCNC(Cc2ccncc2)C(F)(F)F)cs1 (stereo unspecified),-2.89%
16,CS(=O)(=O)N1CCOCC2(CCN(Cc3ccc[nH]3)CC2)C1,-14.21%
17,c1cncc(CN2CCC(c3ccc4c(c3)OCO4)CC2)c1,17.24%
18,CCN1C[C@@H]2C[C@H](C(=O)NCc3cccnc3)[C@H](C1)O2,-19.81%
19,CC(NC1CCSCC1)c1ccccc1-n1cccn1 (stereo unspecified),27.52%
20,COc1cc(N2CCC(c3nccn3Cc3ccccn3)CC2)ncn1,53.19%
21,CCn1nccc1S(=O)(=O)N1CCC2(CCCN(C(C)C)C2=O)C1 (stereo unspecified),17.2%
22,COCCNC(=O)Nc1ccc(-n2cncn2)c(F)c1,0.26%
23,CC(=O)N1CCN(C(=O)c2[nH]nnc2Nc2ccccc2F)CC1,-66.39%
24,CC(=O)NCCC1CCCCN1S(=O)(=O)c1ccc2ccccc2c1 (stereo unspecified),29.89%
25,CCc1n[nH]c(C(=O)NCCn2nccc2C)c1C,20.71%
26,CCCNC(=O)[C@@H]1CCCN1[C@@H](C(=O)NC)C1CC1,40.28%

row,Structure (SMILES),INHIBITION
1,Cc1nc(C)c(CN2CCOC(CNc3cccnn3)C2)s1 (stereo unspecified),-15.28%
2,Cc1cc(CNCC2Cn3nnc(C)c3CO2)oc1C (stereo unspecified),26.42%
3,CCC1CN(CC(=O)N2CCC2)CCN1CCOC (stereo unspecified),24.15%
4,CC(=O)Nc1cc(C(=O)N2CCOCC2c2ccc(C)o2)ccc1F (stereo unspecified),44.99%
5,O=C(NCc1cnc2n1CCN(CC1CC1)CC2)C1CCC1,15.42%
6,Cc1nnc(SCCCNc2cc(C3CC3)ncn2)s1,60.35%
7,CCc1ccsc1C(=O)N(C)CCc1ccncc1,70.66%
8,COCCCC(=O)Nc1[nH]nc(-c2ccncc2)c1C,1.03%
9,Cc1cc(CN2CCC(N(C)Cc3noc(C4CC4)n3)C2)no1 (stereo unspecified),-17.31%
10,COc1ccc(C(=O)N2CC(c3ccncc3)C2)c(OC)c1OC,45.56%
11,COCCN1C(=O)[C@]2(CC[C@@H]3CN(C(=O)NC(C)C)C[C@@H]32)N=C1C,16.91%
12,Cc1cc(C)n(CC2CN(CC(=O)N3CCC3)CCO2)n1 (stereo unspecified),-9.17%
13,Cn1ccc(NC(=O)CN2C[C@@H]3CC[C@H]2CN(S(C)(=O)=O)C3)n1,48.21%
14,COC(=O)c1cc2n(n1)CCCN(C(=O)Cc1c[nH]c3ccccc13)C2,19.27%
15,N#Cc1ccc(CN2CCNC(=O)C2c2cccs2)cc1 (stereo unspecified),-15.67%
16,Cc1nccn1C1CCCN(C(=O)c2ccc3cc[nH]c3c2)C1 (stereo unspecified),74.35%
17,CCC(CC)N(Cc1ccc2c(c1)OCO2)C(=O)c1ccc(=O)n(C)c1,-55.13%
18,CC(=O)N[C@H]1CCO[C@@H](c2cccc(NC(=O)Cc3ccccc3)c2)C1,0.93%
19,Cc1ccccc1N1CC(C)N(C(=O)CCn2cccn2)CC1=O (stereo unspecified),51.08%
20,Cc1nnc(CSCc2ccc(OCC(F)(F)F)nc2)o1,8.78%
21,CC1CCC(NC(=O)Nc2ccc(CC(=O)N(C)C)cc2)CC1 (stereo unspecified),35.5%
22,CC(C)CN1CCc2[nH]cnc2C12CCN(C(=O)c1ccc[nH]1)CC2,22.43%
23,CC(C)N(C)Cc1cnc2n1CCN(C(=O)Cc1cccs1)C2C (stereo unspecified),70.31%
24,COc1ccc(C(C)NC(=O)NCCCn2cncn2)cc1F (stereo unspecified),-40.52%
25,O=C1CN([C@@H]2CC[C@@H](NS(=O)(=O)c3ccc(F)cc3)[C@H]2O)CCN1,22.95%
26,COc1cc(CN2CCC3(CC2)[C@H](O)C[C@@H]3OCCO)ccc1F,-6.64%

row,Structure (SMILES),INHIBITION
1,O=C(c1cccnc1)N(CCO)Cc1cc(Br)ccc1F,-12.09%
2,O=C(NC1CCCN(c2ccc(OC(F)F)cc2)C1)c1c[nH]nn1 (stereo unspecified),5.48%
3,CCc1cccc(NC(=O)CCC(=O)N(C)Cc2nc(C)c[nH]2)c1,-53.55%
4,COc1ccc(C(=O)NCCCNc2ncccn2)c(OC)c1,48.21%
5,Cc1ccc(OCC2CCCN(CC3CCOCC3)C2)cc1 (stereo unspecified),60.13%
6,COc1c(C2CCCN2C(=O)c2cc(C3CC3)on2)c(C)nn1C (stereo unspecified),-47.94%
7,Cc1nc(C)c(-c2ccn(CC(=O)Nc3cnn(C)n3)n2)s1,8.05%
8,CNC(=O)c1cc(C)n(-c2cccc(OC)c2)c1C,31.7%
9,Cc1ccc(OCCN(C)Cc2nc3c(cnn3C)c(=O)[nH]2)cc1,78.42%
10,O=C(COC[C@@]12CCC[C@@H]1CN(C1CCC1)C2)N1CCCC1,51.27%
11,O=c1[nH]c2cn(-c3cccc(Cl)c3)c(=O)n2n1Cc1cccc(F)c1,42.62%
12,CC(=O)N[C@H]1CCO[C@@H](c2cccc(NC(=O)c3ccc(=O)[nH]n3)c2)C1,-3.15%
13,CN(CCc1cn[nH]c1)C(=O)C1CC(=O)N(Cc2ccccn2)C1 (stereo unspecified),48.93%
14,O=c1cccnn1CC1CN(CC2CCCC2)Cc2nccn2C1 (stereo unspecified),52.83%
15,O=C([C@@H]1COC[C@H]2CN(C3CCOCC3)C[C@H]21)N1CCCCO1,59.77%
16,Cc1cc(C)c(CNC(=O)N(C)Cc2cccc(F)c2)c(=O)[nH]1,-9.17%
17,CC(=O)N(Cc1ncc(C)o1)C1CCN(Cc2noc(C)n2)C1 (stereo unspecified),71.13%
18,CC(CC(=O)O)CC(=O)Nc1sc2c(c1C(N)=O)CCc1ccccc1-2 (stereo unspecified),-0.22%
19,CCc1nccn1C1CCCN(C(=O)c2ccc(OC)c(OC)c2)C1 (stereo unspecified),-14.17%
20,CSC1(CNC(=O)N(C)Cc2ccc(C)s2)CCOCC1,-18.99%
21,Cc1cccc(CN2CCC(n3cc(CCO)nn3)CC2)c1C,55.36%
22,CCc1ccc(C(C)NC(=O)N2CCC(n3cncn3)CC2)cc1 (stereo unspecified),38.06%
23,N#CC1(NC(=O)CNCCn2cccn2)CCCCC1,-45.11%
